The whole screen tested about 400,000 compounds, of which about 3,700 (0.93%) were called active. Another 3% or so got no clear call; they are omitted. The calls are words filed in the database; no cut-off is given here. The sample as a whole holds a higher share of actives than the screen did.
Target: T1, Vitamin D3 receptor (Homo sapiens) (UniProt P11473)
T1 sequence (whole entry): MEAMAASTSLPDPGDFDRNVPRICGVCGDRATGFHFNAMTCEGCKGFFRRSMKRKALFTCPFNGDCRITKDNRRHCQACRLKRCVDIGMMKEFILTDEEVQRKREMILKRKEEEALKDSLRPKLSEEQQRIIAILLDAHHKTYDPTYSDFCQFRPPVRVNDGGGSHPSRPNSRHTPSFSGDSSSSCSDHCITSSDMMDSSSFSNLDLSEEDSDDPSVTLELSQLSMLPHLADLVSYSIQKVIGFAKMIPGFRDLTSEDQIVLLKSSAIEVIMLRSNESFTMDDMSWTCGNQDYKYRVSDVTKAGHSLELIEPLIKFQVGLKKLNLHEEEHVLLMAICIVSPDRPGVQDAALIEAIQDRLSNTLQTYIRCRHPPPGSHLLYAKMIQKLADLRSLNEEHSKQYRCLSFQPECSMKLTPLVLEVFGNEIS
Test: Inhibitors of the vitamin D receptor (VDR): qHTS. [Related pubchem assays (depositor defined):AID504855]
Assay type: functional

Potency, active:
O=C(/C=C/c1ccc(Cl)cc1)c1cccs1 3.16 µM, COc1ccccc1/C=C/C(=O)c1cccs1 25.1 µM, CCCc1nnc(NC(=O)C2C(=O)c3cccc4c3N(CC4)C2=O)s1 (stereo not drawn) 79.4 µM
